# In PubChem BioAssay AID720597 (Broad Institute, 2013):
# Measured potencies and affinities stand elsewhere. The source made the active and inactive calls.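 The calls were made as follows: active = fitted half-maximal dose no more than twice the top valid tested dose, for compounds that lower signal; inconclusive = fit invalid, or curve flat with activity between -70 and -30; inactive = potency past limit, curve flat within ±30, or signal increasing.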
# Molecular target: NAD-dependent protein deacylase sirtuin-5, mitochondrial (Homo sapiens) (UniProt Q9NXA8)
# Test: blockers of sirtuin-5 peptide desuccinylation – biochemical, fluorescence imaging, cherry-pick, set 6, dose response (AID 720597);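 also: lower AMC signal can also come from blocking the trypsin step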
# Conditions: Purified SirT5, succinyl-peptide-AMC/trypsin fluorescence; series mostly up to 15 µM
# Chain of NAD-dependent protein deacylase sirtuin-5, mitochondrial (Homo sapiens) (Q9NXA8 whole entry, looked up): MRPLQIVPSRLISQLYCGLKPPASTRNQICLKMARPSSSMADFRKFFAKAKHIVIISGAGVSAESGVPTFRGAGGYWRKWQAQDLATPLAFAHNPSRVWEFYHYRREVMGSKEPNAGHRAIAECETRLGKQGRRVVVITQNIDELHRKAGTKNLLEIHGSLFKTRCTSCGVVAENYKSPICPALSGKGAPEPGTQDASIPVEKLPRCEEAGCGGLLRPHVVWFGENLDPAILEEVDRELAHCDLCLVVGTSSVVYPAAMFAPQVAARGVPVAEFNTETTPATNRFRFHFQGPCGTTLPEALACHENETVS
row,SMILES,outcome
1,COc1ccc(S(=O)(=O)N(C)C[C@@H]2OCCCC[C@@H](C)Oc3ccc(NC(=O)Nc4ccc(C(F)(F)F)cc4)cc3C(=O)N([C@@H](C)CO)C[C@@H]2C)cc1,inactive
2,O=C(C[C@H]1CC[C@H]2[C@@H](COC[C@@H](O)CN2C(=O)c2ccncc2)O1)Nc1ccc(-c2ccccc2)cc1,inactive
3,C[C@@H]1CCCCO[C@@H](CN(C)Cc2ccc(C(F)(F)F)cc2)[C@H](C)CN([C@@H](C)CO)C(=O)c2cc(NS(=O)(=O)c3cccs3)ccc2O1,inactive
4,COc1ccc(S(=O)(=O)Nc2ccc3c(c2)C(=O)N([C@H](C)CO)C[C@@H](C)[C@H](CN(C)S(=O)(=O)c2ccccc2)OCCCC[C@H](C)O3)cc1,inactive
5,C[C@H](CO)N1C[C@H](C)[C@@H](CN(C)Cc2ccc(C(F)(F)F)cc2)OCCCC[C@H](C)Oc2ccc(NS(=O)(=O)c3ccc(F)cc3)cc2C1=O,inactive
6,COc1ccc(NC(=O)Nc2ccc3c(c2)C(=O)N([C@@H](C)CO)C[C@@H](C)[C@H](CN(C)C(=O)Nc2cccc4ccccc24)OCCCC[C@H](C)O3)cc1,inactive
7,CCCC#Cc1ccc([C@@H]2[C@@H](CO)N3CCCCN(S(=O)(=O)Cc4ccccc4)C[C@H]23)cc1,inactive
8,Cc1ccc(S(=O)(=O)Nc2ccc3c(c2)C(=O)N([C@H](C)CO)C[C@H](C)[C@@H](CN(C)Cc2ccc(Cl)c(Cl)c2)OCCCC[C@H](C)O3)cc1,inactive
9,C[C@@H]1CN([C@@H](C)CO)S(=O)(=O)c2ccc(C#Cc3ccc(F)cc3)cc2O[C@@H]1CN(C)S(=O)(=O)c1ccc(F)cc1,inactive
10,C[C@H]1CN([C@@H](C)CO)C(=O)Cc2cc(NC(=O)CCCCCC(=O)Nc3ccccc3N)ccc2O[C@H]1CN(C)Cc1ccc(Oc2ccccc2)cc1,inactive
11,C[C@H]1CN([C@@H](C)CO)C(=O)c2cc(NC(=O)C3CC3)ccc2O[C@H]1CN(C)S(=O)(=O)c1cn(C)cn1,inactive
12,O=C(Nc1cc(F)ccc1F)N1CCCCN2[C@H](CO)[C@H](c3ccc(-c4ccccc4)cc3)[C@H]2C1,inactive
13,C[C@@H]1CN([C@@H](C)CO)S(=O)(=O)c2ccc(/C=C/c3ccccc3)cc2O[C@@H]1CN(C)C(=O)NC1CCCCC1,inactive
14,COc1ccc(S(=O)(=O)N(C)C[C@H]2OCCCC[C@H](C)Oc3ccc(NS(=O)(=O)c4ccc(C)cc4)cc3C(=O)N([C@@H](C)CO)C[C@H]2C)cc1,inactive
15,COc1cccc(C(=O)Nc2ccc3c(c2)C(=O)N(C)C[C@H](OC)[C@@H](C)CN(CCc2ccccc2)[C@@H](C)CO3)c1,inactive
16,C[C@@H]1CN([C@H](C)CO)C(=O)c2cc(NC(=O)CCC(F)(F)F)ccc2O[C@H]1CN(C)Cc1ccc(Oc2ccccc2)cc1,inactive
17,CCN(C[C@@H]1[C@@H](c2ccccc2)[C@H](CO)N1C(=O)C1CC1)C(=O)NC1CCCC1,inactive
18,C[C@@H]1CN([C@@H](C)CO)C(=O)Cc2cc(NS(=O)(=O)c3ccc(F)cc3)ccc2O[C@H]1CN(C)Cc1ccc(C(F)(F)F)cc1,inactive
19,COc1ccc(CN(C)C[C@H]2OCCCC[C@H](C)Oc3ccc(N(C)C)cc3C(=O)N([C@H](C)CO)C[C@H]2C)cc1,inactive
20,COc1ccc(S(=O)(=O)N(C)C[C@H]2OCCCC[C@H](C)Oc3ccc(NS(=O)(=O)c4ccc(F)cc4)cc3C(=O)N([C@H](C)CO)C[C@H]2C)cc1,inactive

row,SMILES,outcome
1,COc1ccc(NC(=O)Nc2ccc3c(c2)C(=O)N([C@@H](C)CO)C[C@H](C)[C@H](CN(C)Cc2ccc(Cl)c(Cl)c2)O3)cc1,inactive
2,C[C@@H]1CN([C@@H](C)CO)S(=O)(=O)c2ccc(C3=CCCCC3)cc2O[C@@H]1CN(C)C(=O)Cc1ccccc1,inactive
3,Cc1noc(C)c1S(=O)(=O)Nc1ccc2c(c1)C(=O)N([C@@H](C)CO)C[C@H](C)[C@@H](CN(C)Cc1ccc(C(F)(F)F)cc1)OCCCC[C@@H](C)O2,inactive
4,CC(C)C#Cc1cnc2c(c1)C(=O)N([C@@H](C)CO)C[C@H](C)[C@H](CN(C)C(=O)c1ccccc1)O2,inactive
5,C[C@@H]1CN([C@H](C)CO)C(=O)c2cccc(NC(=O)C3CCCCC3)c2O[C@@H]1CN(C)CC1CC1,inactive
6,CC(C)NC(=O)NCC[C@H]1CC[C@@H](NS(=O)(=O)c2ccc(-c3ccccc3)cc2)[C@H](CO)O1,inactive
7,C[C@H]1CN([C@@H](C)CO)C(=O)c2cc(NS(=O)(=O)c3ccccc3)ccc2O[C@@H]1CN(C)Cc1ccc(C(=O)Nc2ccccc2N)cc1,inactive
8,C[C@@H](O)C#Cc1ccc([C@@H]2[C@H]3CN(C(=O)c4cccc(F)c4)CCCCN3[C@H]2CO)cc1,inactive
9,CCCC(=O)Nc1ccc2c(c1)OC[C@H](C)N(Cc1ccccc1)C[C@H](C)[C@H](OC)CN(C)C2=O,inactive
10,COc1ccc(S(=O)(=O)N(C)C[C@@H]2Oc3c(NS(C)(=O)=O)cccc3C(=O)N([C@@H](C)CO)C[C@H]2C)cc1,inactive
11,COc1ccccc1-c1ccc2c(c1)O[C@@H](CN(C)S(=O)(=O)c1ccccc1)[C@H](C)CN([C@H](C)CO)S2(=O)=O,inactive
12,COc1cccc(NC(=O)N2CC(=O)N3[C@@H](CO)[C@H](c4ccc(C#CCC5CCCC5)cc4)[C@@H]3C2)c1,inactive
13,C[C@H](CO)N1C[C@H](C)[C@H](CN(C)S(=O)(=O)c2ccc(Cl)cc2)OCCCC[C@H](C)Oc2ccc(NS(=O)(=O)c3ccc(F)cc3)cc2C1=O,inactive
14,CCC(=O)N1CCCCN2[C@H](CO)[C@H](c3ccc(-c4cccc(C#N)c4)cc3)[C@@H]2C1,inactive
15,COc1ccc(C#Cc2ccc([C@@H]3[C@@H](CO)N4C(=O)CN(C(=O)c5cccnc5)C[C@H]34)cc2)cc1,inactive
16,C[C@H](CO)N1C[C@H](C)[C@H](CN(C)Cc2ccc(C(F)(F)F)cc2)Oc2ccc(NS(C)(=O)=O)cc2C1=O,inactive
17,CC(C)CC#Cc1ccc2c(c1)O[C@H](CN(C)C(=O)c1cccc(F)c1)[C@@H](C)CN([C@H](C)CO)S2(=O)=O,inactive
18,CCCNC(=O)N1CC2(C1)[C@H](c1ccccc1)[C@H](CO)N2C(=O)C1CC1,inactive
19,CCNC(=O)C[C@H]1CC[C@@H]2[C@H](COC[C@H](O)CN2C(=O)Nc2ccc(C(F)(F)F)cc2)O1,inactive
20,COc1ccc(S(=O)(=O)N(C)C[C@@H]2Oc3cc(C#CC4CCCC4)ccc3S(=O)(=O)N([C@H](C)CO)C[C@H]2C)cc1,inactive

row,SMILES,outcome
1,CCCC#Cc1ccc([C@H]2[C@H]3CN(C(=O)Cc4cccnc4)CC(=O)N3[C@H]2CO)cc1,inactive
2,O=C(NCC[C@H]1CC[C@@H](NS(=O)(=O)c2cccc(F)c2)[C@H](CO)O1)C1CCOCC1,inactive
3,C[C@@H]1CN([C@H](C)CO)C(=O)c2c(c3ccccc3n2C)-c2ccccc2CO[C@@H]1CN(C)S(=O)(=O)c1ccc(C(F)(F)F)cc1,inactive
4,C[C@H](CO)N1C[C@H](C)[C@H](CN(C)C(=O)Nc2ccc(C(F)(F)F)cc2)OCCCC[C@H](C)Oc2ccc(NS(=O)(=O)c3ccc(Cl)cc3)cc2C1=O,inactive
5,C[C@H](O)C#Cc1ccc2c(c1)O[C@H](CN(C)Cc1ccc(-c3ccccc3)cc1)[C@@H](C)CN([C@@H](C)CO)S2(=O)=O,inactive
6,CO[C@H]1CC[C@@H]2CCOc3c(C#N)cccc3C(=O)N(C)C[C@H](C)C(=O)N(C)C[C@@H]1O2,inactive
7,C[C@@H]1CN([C@H](C)CO)C(=O)c2cccc(NC(=O)c3nc4ccccc4s3)c2O[C@@H]1CN(C)C(=O)NC1CCCCC1,inactive
8,Cc1ccc(S(=O)(=O)N(C)C[C@@H]2Oc3ncc(C#Cc4ccc(C(F)(F)F)cc4)cc3C(=O)N([C@H](C)CO)C[C@@H]2C)cc1,inactive
9,CO[C@H]1CN(C)C(=O)c2cc(NC(=O)c3ccccc3F)ccc2OC[C@@H](C)NC[C@@H]1C,inactive
10,C[C@@H]1CCCCO[C@@H](CN(C)Cc2ccc(C(F)(F)F)cc2)[C@H](C)CN([C@@H](C)CO)C(=O)c2cc(NS(=O)(=O)c3ccc(F)cc3)ccc2O1,inactive
11,C[C@H]1CN([C@@H](C)CO)S(=O)(=O)c2ccc(-c3cccc(F)c3)cc2O[C@@H]1CN(C)S(=O)(=O)c1ccc(F)cc1,inactive
12,COc1cccc(S(=O)(=O)N(C)C[C@@H]2Oc3cc(C4=CCCCC4)ccc3S(=O)(=O)N([C@H](C)CO)C[C@@H]2C)c1,inactive
13,CC(C)CC#Cc1ccc2c(c1)O[C@@H](CN(C)C(=O)C1CCCCC1)[C@H](C)CN([C@H](C)CO)S2(=O)=O,inactive
14,Cc1noc(C)c1S(=O)(=O)Nc1ccc2c(c1)C(=O)N([C@H](C)CO)C[C@H](C)[C@@H](CN(C)Cc1ccc(C(F)(F)F)cc1)OCCCC[C@H](C)O2,inactive
15,CO[C@H]1CN(C)C(=O)c2cc(NC(=O)CC(F)(F)F)ccc2OC[C@@H](C)N(C(=O)C2CCCCC2)C[C@@H]1C,inactive
16,C[C@H]1CN([C@@H](C)CO)S(=O)(=O)c2ccc(C#Cc3ccc(F)cc3)cc2O[C@@H]1CN(C)S(=O)(=O)c1ccc(F)cc1,inactive
17,COCC(=O)N1[C@H](CO)[C@@H](c2ccccc2)C12CN(Cc1cc(F)ccc1F)C2,inactive
18,COc1ccc(S(=O)(=O)Nc2ccc3c(c2)C(=O)N([C@H](C)CO)C[C@@H](C)[C@@H](CN(C)Cc2ccc(Cl)c(Cl)c2)O3)cc1,inactive
19,Cc1noc(C)c1S(=O)(=O)Nc1ccc2c(c1)CC(=O)N([C@H](C)CO)C[C@H](C)[C@H](CN(C)Cc1ccncc1)O2,inactive
20,CS(=O)(=O)Nc1ccc2c(c1)[C@H]1C[C@@H](CC(=O)NCCc3ccccc3)O[C@@H](CO)[C@H]1O2,inactive
